In PubChem BioAssay AID652016 (National Center for Advancing Translational Sciences (NCATS), 2013):
Results filed as inconclusive are left out. A number with no mark means an inactive call. The source made the active and inactive calls. Calls come from the whole dose curve; as a rule, active = well fitted inhibition curve with a large enough effect; inconclusive = small, poorly fitted or top-dose-only effect; inactive = flat fitted curve, though single readings scatter.

molecular target: Luciferin 4-monooxygenase (Photinus pyralis) (UniProt P08659); test: qHTS Assay for Inhibitors of Firefly Luciferase from the GSK Published Protein Kinase Inhibitor Set; conditions: purified firefly luciferase, luminescence inhibition; series mostly up to 57.5 µM; activity change, negative = inhibition: at the top concentration
Sequence (P08659 whole entry, looked up): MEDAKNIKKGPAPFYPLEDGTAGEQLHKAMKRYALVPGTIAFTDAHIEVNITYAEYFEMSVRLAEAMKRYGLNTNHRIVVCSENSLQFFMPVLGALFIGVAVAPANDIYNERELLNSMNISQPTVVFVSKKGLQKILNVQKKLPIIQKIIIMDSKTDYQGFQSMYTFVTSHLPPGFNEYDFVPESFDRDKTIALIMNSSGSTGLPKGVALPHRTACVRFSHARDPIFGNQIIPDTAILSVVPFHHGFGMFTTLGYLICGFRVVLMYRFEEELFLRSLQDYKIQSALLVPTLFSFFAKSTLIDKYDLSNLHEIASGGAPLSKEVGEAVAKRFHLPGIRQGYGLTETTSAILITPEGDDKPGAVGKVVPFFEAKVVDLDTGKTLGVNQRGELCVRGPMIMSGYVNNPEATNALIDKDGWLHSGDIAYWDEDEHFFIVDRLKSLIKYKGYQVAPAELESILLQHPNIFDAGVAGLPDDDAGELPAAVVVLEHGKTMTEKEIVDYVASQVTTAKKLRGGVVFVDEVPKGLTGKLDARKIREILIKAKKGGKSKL
Outline: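 Enzyme-level luminescence assay: compounds titrated (about 60uM down to 300pM) into substrate buffer (10uM ATP, 10uM D-luciferin, pH 7.5 Tris acetate with Mg, Tween-20, BSA), then 10nM firefly luciferase added; read after ~5 min.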
% is set by controls: 0 for no effect and ±100 for the full control effect; potency is the fitted concentration of half-maximal effect.

SMILES	activity change, negative = inhibition [%]	Potency
Cc1cc(-c2ccccn2)cc(C)c1C=Cc1cncc(-c2nn[nH]n2)c1	-18.8	
COc1cc2ncn(-c3cc(OCc4ccccc4S(C)(=O)=O)c(C#N)s3)c2cc1OC	5.28	
CC1=C(C(=O)Nc2ccc3n[nH]c(C)c3c2)C(c2ccc(C(F)(F)F)cc2)CC(=O)N1 (configuration not stated)	-0.842	
CCS(=O)(=O)c1ccc(OC)c(Nc2ncc(-c3ccccc3Cl)o2)c1	-5.19	
CCOc1nccc2c1nc(-c1nonc1N)n2CC	14.4	
c1cc(-c2cnn3nc(N4CCOCC4)ccc23)nc(NC2CC2)n1		4.61 µM (active)
CCn1c(-c2nonc2N)nc2ccccc21	2.35	
O=C1Nc2ccccc2C1=C1CCc2cc(O)ccc21		5.17 µM (active)
Fc1cccc(COc2ccc(Nc3ncnc4sc(-c5ccco5)cc34)cc2Cl)c1	10.4	
Nc1nccc(-c2c(-c3ccc(F)cc3)nn3cc(C(F)(F)F)ccc23)n1	-2.4	
CC(Oc1cc(-n2cnc3ccc(OC4CCN(C)CC4)cc32)sc1C(N)=O)c1ccccc1Cl (configuration not stated)	4.46	
CCN(CC)Cc1ccc(Nc2nccc(-c3cnn4ncccc34)n2)cc1	-7.2	
Cc1ccc2c(-c3ccnc(Nc4ccccc4)n3)c(-c3ccc(F)cc3)nn2n1	1.59	
CCc1nccc2c1nc(-c1nonc1N)n2CC	4.72	
CCN(CC)S(=O)(=O)c1ccc(OC)c(Nc2ncc(-c3ccccc3)o2)c1	0.125	
CCn1c(-c2nonc2N)nc2ccncc21	0.105	
COc1ccc(-c2nn3ncccc3c2-c2ccnc(Nc3cccc(C(F)(F)F)c3)n2)cc1	-0.544	
